Test results as given in PubChem BioAssay (Tox21).
Results filed as inconclusive are left out. The source made the active and inactive calls. Calls come from the whole dose curve; as a rule, active = well fitted cell-killing curve with a large enough effect in the repeat runs; inconclusive = weak or mixed curves, or effect the other way; inactive = flat fitted curve, though single readings scatter. Peptide text beside a SMILES is read from it.

Assay: Nuclear factor erythroid 2-related factor 2/antioxidant responsive element (Nrf2/ARE) small molecule agonists: qHTS cell viability counter screen in human keratinocytes (AID 1919968); note: nearly all actives have a fitted effect of over 55% in size
Details: KeratinoSens HaCaT ARE cells viability, CellTiter-Fluor, 24 h; series mostly up to 92.4 µM; activity change, negative = cytotoxicity: at the top concentration
Description: U.S. Tox21 Program National Center for Advancing Translational Sciences [NCATS] Division of Preclinical Innovation [DPI] U.S. Environmental Protection Agency [EPA] National Institutes of Environmental Health Sciences [NIEHS] National Toxicology Program [NTP] U.S. Food and Drug Administration [FDA] Tox21 Assay Overview: Oxidative stress has been implicated in the pathogenesis of a variety of diseases ranging from cancer to neurodegeneration. The antioxidant response element (ARE) signaling pathway plays an important role in the amelioration of oxidative stress. The KeratinoSens (Givaudan, Switzerland) is an in vitro test method which quantifies luciferase induction as a measure of activation of Keap1-Nrf2-antioxidationt/electrophile response element (ARE) dependant pathway in HaCaT human keratinocytes stably transfected with a selectable plasmid. The KeratinoSens assay is a cell-based assay with a reporter cell line to detect potential skin sensitizers by their ability to induce the Nrf2/ARE-response. The activation of the report gene under culture conditions can be detected by ONE-Glo Luciferase Assay System (Promega, Madison, WI). This cell line has been used to screen the Tox21 10K compound library to identify agonists that induce oxidative stress. The cytotoxicity of the Tox21 compound library against the KS-ARE cell line was tested in parallel by measuring the cell viability using CellTiter- Fluor assay system (Promega, Madison, WI) in the same wells.
Tox21 Assay Protocol Summary: HaCaT derived cell line KeratinoSens were dispensed at 1,500 cells/5uL/well in 1536-well white wall/solid bottom plates using a Multidrop Combi (ThermoFisher Scientific, Waltham, MA) dispenser. After the assay plates were incubated at 37 C/5% CO2 for 5 h, 23 nL of compounds dissolved in DMSO, positive controls or DMSO only was transferred to the assay plate by a pintool workstation (Kalypsys, San Diego, CA). The plates were incubated at 37 C/5% CO2 for 23 h, followed by addition of 1uL/well of CellTiter-Fluor reagent into the assay plates using a Flying Reagent Dispenser (Aurora Discovery, San Diego, CA) for cell viability readout that measures cytotoxicity. After 1 h incubation at 37 C/5% CO2 the fluorescence intensity was measured using a ViewLux (PerkinElmer, Shelton, CT) plate reader.
% is set by controls: 0 for no effect and ±100 for the full control effect; potency is the fitted concentration of half-maximal effect.

SMILES | activity change, negative = cytotoxicity | Potency
CC(C(=O)O)c1ccc(C(=O)c2ccccc2)s1 (stereo not given) | 1.84% [at 42.5 µM] (inactive) | –
O=C1Nc2cc(Cl)ccc2Oc2ccccc21 | -0.165% [at 42.5 µM] (inactive) | –
Nc1cccc(S(=O)(=O)O)c1 | 0.851% (inactive) | –
C[C@H](CCC(=O)O)[C@H]1CC[C@H]2[C@@H]3[C@H](O)C[C@@H]4C[C@H](O)CC[C@]4(C)[C@H]3C[C@H](O)[C@]12C | 0.465% [at 42.5 µM] (inactive) | –
Cc1ccnc2ccccc12 | 12.8% (inactive) | –
CC(C)(O)c1ccccc1CC[C@@H](SCC1(CC(=O)O)CC1)c1cccc(/C=C/c2ccc3ccc(Cl)cc3n2)c1 | 2.35% [at 42.5 µM] (inactive) | –
CC/C=C\CC/C=C/C(OCC)OCC | 8.4% (inactive) | –
Cc1cc(C(C)(C)C)cc(C)c1CC1=NCCN1 | -7.24% [at 42.5 µM] (inactive) | –
CCCCNc1ccc(C(=O)OCCN(C)C)cc1 | -0.328% [at 42.5 µM] (inactive) | –
CC(C)OC(=O)c1cc2c(OCC(O)CNC(C)(C)C)cccc2[nH]1 (stereo not given) | -11.6% [at 42.5 µM] (inactive) | –
FC(F)OC(Cl)C(F)(F)F (stereo not given) | -2.48% (inactive) | –
CCc1nn(C2CCCCC2)c2cc(C3(C#N)CCC(C(=O)O)CC3)ccc12 (stereo not given) | -18.8% (inactive) | –
CN=C(NC#N)Nc1ccc(C2=NNC(=O)CC2C)cc1 (stereo not given) | 0.397% [at 42.5 µM] (inactive) | –
CCOC(=O)C1CC(=O)C(=C(O)C2CC2)C(=O)C1 (stereo not given) | 2.52% (inactive) | –
c1ccc(C(O[C@H]2CCCN(CCc3ccc4c(c3)OCO4)C2)c2ccccc2)cc1 | -20.6% [at 42.5 µM] (inactive) | –
NS(=O)(=O)c1cc(C(=O)NN2C[C@H]3[C@H]4CCC(C4)[C@H]3C2)ccc1Cl | 2.21% [at 42.5 µM] (inactive) | –
CCCCCCCCCCCCN(CCO)CCO | – | 30.5 µM (active)
COc1cnc(NS(=O)(=O)c2ccc(N)cc2)nc1 | -1.42% [at 42.5 µM] (inactive) | –
C=CCCCC | 1.41% (inactive) | –
COc1cc(N)c(Cl)cc1C(=O)NC1CCN(CCCOc2ccc(F)cc2)CC1OC (stereo not given) | -2.04% [at 42.5 µM] (inactive) | –

SMILES | activity change, negative = cytotoxicity | Potency
Nc1ccc(S(=O)(=O)Nc2ccnn2-c2ccccc2)cc1 | 8.64% [at 19 µM] (inactive) | –
CCOC(=O)[C@H](CCc1ccccc1)N[C@@H](C)C(=O)N(CC(=O)O)C1Cc2ccccc2C1 | 1.34% [at 42.5 µM] (inactive) | –
O=C(c1ccccc1)c1ccc(Cl)cc1 | -0.529% (inactive) | –
CCCCCCCCCCCSCC(=O)O | -19.4% (inactive) | –
COC(=O)C1=C(C)NC(C)=C(C(=O)OCCN2CCN(C(c3ccccc3)c3ccccc3)CC2)C1c1cccc([N+](=O)[O-])c1 (stereo not given) | -2.79% [at 42.5 µM] (inactive) | –
CC(C)=CC(=O)O | 1.48% (inactive) | –
CCOC(=O)C(=O)OCC | -6.91% (inactive) | –
COc1ccc(OC(=O)N(CC(=O)O)Cc2ccc(OCCc3nc(-c4ccccc4)oc3C)cc2)cc1 | -8.09% [at 42.5 µM] (inactive) | –
CO[C@H]1O[C@H](CO)[C@@H](O)[C@H](O)[C@H]1O | 1.67% (inactive) | –
CC(=O)OC(C)(C)C | 3.55% (inactive) | –
CC(C)(C)NCCNC(C)(C)C | -0.288% (inactive) | –
CCCSS/C(CCO)=C(\C)N(C=O)Cc1cnc(C)nc1N | 2.45% [at 42.5 µM] (inactive) | –
CCCCCOC(=O)CCC | 2.08% (inactive) | –
Cc1c(C)c2c(c(C)c1O)CC[C@@](C)(CCC[C@H](C)CCC[C@H](C)CCCC(C)C)O2 | 0.323% (inactive) | –
CCCCCCn1c(=O)c2c(ncn2C)n(C)c1=O | -3.88% [at 42.5 µM] (inactive) | –
CC(=O)N[C@@H](CO)C(=O)N[C@@H](CC(=O)O)C(=O)N[C@@H](CCCCN)C(=O)N1CCC[C@H]1C(=O)O (Ac-SDKP-OH) | 3.2% [at 42.5 µM] (inactive) | –
Nc1ccc(C(=O)NCC(=O)O)cc1 | 1.9% [at 42.5 µM] (inactive) | –
OCc1ccccn1 | -0.992% [at 42.5 µM] (inactive) | –
CN(C[C@@H](CC[N+]12CCC(C3CCCCC3)(CC1)CC2)c1ccc(Cl)c(Cl)c1)C(=O)c1cc(C(F)(F)F)cc(C(F)(F)F)c1 | – | 61.1 µM (active)
CCCC[P+](C)(CCCC)CCCC | -1.01% (inactive) | –
